# Measurements published in PubChem BioAssay (NCATS).
# Inconclusive results are not listed. The source made the active and inactive calls. The call rests on the fitted dose curve; in most records, active means well fitted inhibition curve with a large enough effect; inconclusive means small, poorly fitted or top-dose-only effect; inactive means flat fitted curve, though single readings scatter.
# Molecular target: Calcium and integrin-binding protein 1 (Homo sapiens) (UniProt Q99828)
# Assay: Primary qHTS for Identification of Calcium Integrin Binding Protein 1 (CIB1) Competitor (AID 1508620); further: top concentration of the series differs between compounds
# Details: CIB1-GST / FITC-alphaIIb peptide fluorescence polarization; series mostly up to 114 µM; activity change, negative = inhibition: at the top concentration
# Outline: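 Fluorescence polarization competition: GST-tagged CIB1 (1 uM final) preincubated with compound 15 min at room temperature, then FITC-labelled alphaIIb peptide (100 nM final) added. After 15 min at room temperature, polarization read at Ex 480/Em 540.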
# On the % scale 0 is the no-effect control and ±100 the full control effect.
# Sequence of Calcium and integrin-binding protein 1 (Homo sapiens) (Q99828 whole entry, looked up): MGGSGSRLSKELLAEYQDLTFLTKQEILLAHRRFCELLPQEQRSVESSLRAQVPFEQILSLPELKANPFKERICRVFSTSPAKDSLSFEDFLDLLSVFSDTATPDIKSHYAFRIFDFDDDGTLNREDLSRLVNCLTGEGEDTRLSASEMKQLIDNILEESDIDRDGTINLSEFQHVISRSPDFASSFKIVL
row,SMILES,"activity change, negative = inhibition"
1,Cc1ccc(S(=O)(=O)c2ccc([N+](=O)[O-])o2)cc1,-19.7% (inactive)
2,C[C@]12C[C@@H](O)[C@@H]3C[C@@]1(O[C@@H]1O[C@H](CO)[C@@H](O)[C@H](O)[C@H]1O)[C@]3(COC(=O)c1ccccc1)C(=O)O2,2.45% [at 57.7 µM] (inactive)
3,CC(=O)N[C@H]1[C@H](O[C@H]2CC[C@@]3(C)C(CC[C@]4(C)C3CC=C3[C@@H]5CC(C)(C)CC[C@]5(C(=O)OC5OCC(O)C(O)C5O)CC[C@]34C)C2(C)C)O[C@H](COC2OC(C)C(O)C(OC3OC(C)C(O)C(O)C3O)C2O)[C@@H](O)[C@@H]1O (some centres undefined),0.669% [at 30.2 µM] (inactive)
4,CC(C)(C)c1ccc(S(=O)(=O)Nc2ccc(Cl)cc2C(=O)c2cc[n+]([O-])cc2)cc1,-5.23% (inactive)
5,O=C1NC(Cc2c[nH]c3ccccc23)C(=O)NC1Cc1cnc[nH]1 (centres undefined),4.51% [at 57.7 µM] (inactive)
6,CC1(C)CCCC2(C)C=C(C(=O)O)C(O)CC12 (centres undefined),5.28% (inactive)
7,C/C=C(/COC(=O)/C(C)=C/C)C(=O)OC(CC)c1ccc(OC)c(OC)c1 (centres undefined),2.71% [at 57.7 µM] (inactive)
8,C=C(C)C1Cc2cc(C(=O)OC3OC(CO)C(O)C(O)C3O)ccc2O1 (centres undefined),-1.89% [at 57.7 µM] (inactive)
9,COC(=O)C1=CO[C@@H](O[C@@H]2O[C@H](CO)[C@@H](O)[C@H](O)[C@H]2O)C2C1C(=O)C[C@H]2C (some centres undefined),2.21% [at 57.7 µM] (inactive)
10,C[C@@H]1C[C@H]2O[C@@H]2/C=C\C=C\C(=O)Cc2c(Cl)c(O)cc(O)c2C(=O)O1,-11.2% [at 30.2 µM] (inactive)
11,CCN1CCN(Cc2ccc(NC(=O)c3ccc(C)c(NC(=O)c4cncc(-c5cccs5)c4)c3)cc2C(F)(F)F)CC1,1.42% (inactive)
12,COc1cc(O)c2c(c1)C1=C[C@H](O)[C@@H](O)C[C@]1(C)OC2=O,1.25% (inactive)
13,CC1CCC23COC(=O)C2=CC(O)CC3C1(C)CCC1=CC(O)OC1=O (centres undefined),0.859% [at 57.7 µM] (inactive)
14,O=C(OC[C@@]1(O)CO[C@@H](O[C@H]2[C@H](Oc3ccc(O)cc3)O[C@H](CO)[C@@H](O)[C@@H]2O)[C@@H]1O)c1ccc(O)cc1,0.909% [at 57.7 µM] (inactive)
15,O=C(O)Cc1cn(C2OCC(O)C(O)C2O[C@@H]2O[C@H](CO)[C@@H](O)[C@H](O)[C@H]2O)c2ccccc12 (some centres undefined),1.45% [at 57.7 µM] (inactive)
16,CCCCC1CCN(CCCC(=O)c2ccccc2C)CC1,1.04% (inactive)
17,C/C1=C\CC[C@]2(C)O[C@@H]2[C@H](O)[C@H](C(C)C)[C@H](OC(=O)/C=C/c2ccccc2)C1,3.64% [at 57.7 µM] (inactive)
18,CN(C)CCCCC(=O)Nc1ccc(NC(=S)NC(=O)c2ccc(C(C)(C)C)cc2)cc1,-12.3% (inactive)
19,CC1(C)CC2C(C1)C(C)(O)C13CC1(COC3=O)C2O (centres undefined),0.446% (inactive)
20,CN[C@@H]1[C@H](O[C@H]2[C@H](O[C@@H]3[C@@H](O)[C@H](O)[C@@H](N=C(N)N)[C@H](O)[C@H]3N=C(N)N)O[C@@H](C)[C@]2(O)C=O)O[C@@H](CO)[C@H](O)[C@H]1O,-0.31% [at 57.7 µM] (inactive)

row,SMILES,"activity change, negative = inhibition"
1,CC1=C(C(=O)O)/C(=C\CO[C@@H]2O[C@H](CO)[C@@H](O)[C@H](O)[C@H]2O)C(OC(=O)/C=C/c2ccc(O)cc2)C1 (some centres undefined),-3.79% [at 57.7 µM] (inactive)
2,C/C(=C\CCC(C)CCO)C(=O)OC1(C)CCC2C(C(=O)O)=COC(OC3OC(CO)C(O)C(O)C3O)C21 (centres undefined),-4.62% [at 57.7 µM] (inactive)
3,Nc1nc(Nc2ccc(S(N)(=O)=O)cc2)n(C(=S)Nc2c(F)cccc2F)n1,-3.36% (inactive)
4,CCOc1ccc2nc(SCCN3CCOCC3)[nH]c2c1,-5% (inactive)
5,CC1(C(=O)O)CCCC2(C)C3=CCC4CC3(CCC12)CC4CO (centres undefined),2.97% [at 57.7 µM] (inactive)
6,CC[C@H](C)[C@H](NC(=O)[C@H]([C@@H](C)CC)N(C)C(C)=O)C(=O)N[C@H](C(=O)N[C@@H](CC(C)C)C(=O)[C@@]1(C)CO1)[C@@H](C)O,5.27% (inactive)
7,O=C1CCC(=O)N(O)CCCCCNC(=O)CCC(=O)N(O)CCOCCNC(=O)CCC(=O)N(O)CCCCCN1,1.81% [at 30.2 µM] (inactive)
8,COc1ccc(/C=C\C(=O)O)c(O[C@@H]2O[C@H](CO)[C@@H](O)[C@H](O)[C@H]2O)c1,3.44% [at 57.7 µM] (inactive)
9,COC(=O)c1ccccc1O[C@@H]1O[C@H](CO)[C@@H](O)[C@H](O)[C@H]1O[C@@H]1O[C@@H](C)[C@H](O)[C@@H](O)[C@H]1O,0.69% [at 57.7 µM] (inactive)
10,CC1CC(C(O)C(C)(C)O)OC2CC3(C)C4(C)CCC5C(C)(C)C(=O)CCC5(C)C4CCC3(O)C12O (centres undefined),1.07% [at 57.7 µM] (inactive)
11,CC(C)(O)c1ccc2c(c1)C(O)C[C@H]1[C@](C)(C(=O)O)CCC[C@]21C (some centres undefined),0.881% [at 57.7 µM] (inactive)
12,CC(=O)C12OC(C)(C)OC1CC1C3CCC4=CC(=O)C=CC4(C)C3(F)C(O)CC12C (centres undefined),1.61% (inactive)
13,COC(=O)c1ccnc(-c2cc(C(=O)NCCc3ccccc3)ccn2)c1,-3.3% (inactive)
14,CC1OC(O[C@H]2CC[C@@]3(C)C(CC[C@]4(C)C3CC=C3C5CC(C)(C)CC[C@]5(C(=O)OC5OC(CO)C(OC6OC(COC7OCC(O)C(O)C7O)C(O)C(O)C6O)C(O)C5O)CC[C@]34C)C2(C)C)C(O)C(O)C1OC1OCC(OC2OCC(O)C(O)C2O)C(O)C1O (some centres undefined),-11.1% [at 12.4 µM] (inactive)
15,CC1=C(CO)C(=O)O[C@@H]([C@@H](C)[C@H]2CC[C@H]3[C@@H]4C[C@H]5O[C@]56[C@@H](O)C=CC(=O)[C@]6(C)[C@H]4CC[C@]23C)C1,-5.27% [at 57.7 µM] (inactive)
16,COc1cccc2cc3c(c(O[C@@H]4O[C@H](CO[C@@H]5O[C@H](CO)[C@@H](O)[C@H](O)[C@H]5O)[C@@H](O)[C@H](O)[C@H]4O)c12)C(C)OC3=O (some centres undefined),-7.15% [at 57.7 µM] (inactive)
17,CC1(C)CC[C@]2(C(=O)O[C@@H]3O[C@H](CO)[C@@H](O)[C@H](O)[C@H]3O)CC[C@]3(C)C(=CCC4[C@@]5(C)CC[C@H](O[C@@H]6O[C@H](C(=O)O)[C@@H](O)[C@H](O)[C@H]6O)[C@@](C)(CO)C5CC[C@]43C)C2C1 (some centres undefined),3.48% [at 30.2 µM] (inactive)
18,Cc1ccc(S(=O)(=O)Cc2nc(-c3ccc(C(=O)NCc4cccnc4)cc3)oc2C)cc1,29.4% (inactive)
19,CC[C@]12C=CCN3CC[C@@]4(c5cc([C@@]6(C(=O)OC)C[C@H]7C[C@@H](C(C)(F)F)CN(Cc8c6[nH]c6ccccc86)C7)c(OC)cc5N(C)[C@H]4[C@@](O)(C(=O)OC)[C@@H]1OC(C)=O)[C@@H]32,0.761% [at 30.2 µM] (inactive)
